# Compound activity from PubChem BioAssay.
# The sample as a whole holds a higher share of hits than the screen did.
# Tg IFNy HTS – blocks Toxoplasma gondii growth in the presence of IFN-gamma. Toxoplasma gondii growth in IFN-gamma-treated host cells; stronger effect = lower value. activity change, negative = inhibition, % (test concentration not listed). 69,000 tested, 3.8% active; in the data active means activity change below about -70%, passing the limit was not always enough;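 further: host cells are HeLa cells infected with Toxoplasma gondii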
# * marks the source's active call; other numbers are inactive results; i = inactive; ! = not active in a repeat.
SMILES,Tg IFNy HTS
c1ccc2c(N3CCOCC3)nc(N3CCOCC3)nc2c1,-3.6
CC(=O)C1(O)Cc2c(O)c3c(c(O)c2C(OC2CC(N)C(O)C(C)O2)C1)C(=O)c1c(O)cccc1C3=O (centres undefined),-79.0*
O=C(N/N=C/c1ccc([N+](=O)[O-])o1)c1ccc(O)cc1,-81.0*!
CCOC(=O)COc1ccc(Cl)cc1C(=O)OC,-38.0
O=C(c1cccc(Cl)c1)N1CCC2(CC1)Nc1cccnc1NC2=NC1CCCC1,-0.7
Brc1ccc(-c2nnc(-c3ccccc3)n2-c2ccccc2)cc1,-6.5
Cn1nc(-c2cccc(F)c2)c2c1C[C@H]1CN(C(=O)c3ccncc3)C[C@H]21,4.2
C/C(=N\NC(=S)N1CCC1)c1ccccn1,-79.8*
Cc1cc(C)c(NC(=O)CN2C(=O)CCc3cc(S(=O)(=O)N4CCC(C)CC4)ccc32)c(C)c1,-31.2
Cc1ccccc1CNc1nc(-c2nnc(-c3ccccc3)o2)nc2ccccc12,-89.8*
Cc1cc(C)n(-c2cccc(-c3ccc(S(N)(=O)=O)s3)c2)n1,7.1
CSc1sc(C(=O)Nc2cc(C(F)(F)F)cc(C(F)(F)F)c2)c2c1C=CCC2,-54.6
CC(=O)OCC(=O)[C@H]1CC[C@H]2[C@@H]3CCC4=CC(=O)CC[C@]4(C)[C@H]3CC[C@]12C,-81.9*!
O=S(=O)(Cc1ccccc1)N1CC2CN(Cc3ccccc3)CC2C1 (centres undefined),-14.4
O=C1C(Cc2c[nH]c3ccccc23)N=C2c3ccccc3N=C(SCc3ccc(Cl)cc3)N12 (centres undefined),10.3
CCCCNc1c(C(=O)OC)c(=O)[nH]c2c(Cl)cccc12,-23.3
c1ccc2c(c1)COC(c1ccsc1)N2 (centres undefined),65.7
Clc1ccccc1-c1nnc(Cc2cc(Br)sc2Br)o1,-90.2*
COC(=O)c1c(NCc2ccc(C)o2)c2cccc(Cl)c2[nH]c1=O,-61.7
Cc1nc(C(=O)NCCCSc2nnc(C)s2)cs1,55.3
O=C(CN1C(=O)CCc2cc(S(=O)(=O)N3CCCCC3)ccc21)Nc1ccccc1,-22.3
Cn1nc(CC2CCN(Cc3ccncc3)CC2)n(-c2ccccc2)c1=O,15.7
Cc1oc(-c2ccc(Cl)cc2)nc1CSc1nc2c(=O)[nH]cnc2n1-c1ccccc1,-27.5
CO[C@@H]1CN(C)C(=O)c2cc(NC(=O)C3CCCCC3)ccc2OC[C@H](C)N(Cc2cccnc2)C[C@H]1C,27.2
CC(C)C1CN(C(=O)c2ccccc2O)CCCN1Cc1ccc(F)cc1 (centres undefined),10.2
SMILES,Tg IFNy HTS
CSc1ccc(-c2noc(-c3nnn(Cc4nc(-c5cccc(Cl)c5)oc4C)c3C)n2)cc1,135.6
COc1cc2nccc(Oc3ccc(NC(=O)Nc4ccc(F)cc4F)c(F)c3)c2cc1OC,-75.0*
COc1ccc(CN(C(=O)c2cc(-c3ccc(C)cc3)on2)C2CCN(C)CC2)cc1,-76.0*
O=C(c1cn[nH]c1-n1cnnn1)N1CCCC(CCc2ccc(F)cc2)C1 (centres undefined),-13.0
Cc1cc(C)n(CCCC(=O)N2CC(N3CCCCC3C)C2)n1 (centres undefined),-0.2
Cc1cc(NC(=O)c2nc(-c3cccc(F)c3)n3c2CCCCC3)no1,236.3
Cn1cnc(S(=O)(=O)N2CCCC(N)CC2)c1 (centres undefined),-1.3
COc1cc2sc(NC(=O)Cc3c(C)noc3C)nc2cc1Cl,-79.0*
CCCCSC(=S)NC1CCS(=O)(=O)C1 (centres undefined),4.1
Cc1cccc2nc(C(=O)N3CCCC(C(=O)c4ccc(Oc5ccccc5)cc4)C3)cn12 (centres undefined),0.3
CC(C)C(NC(=O)c1cccc(-n2cnnc2)c1)c1cccs1 (centres undefined),114.5
CCn1c(CC2CCN(CCc3ccccc3)CC2)n[nH]c1=O,-5.3
CCCNC(=O)N(C)C[C@H]1Oc2cc(C#C[C@H](C)O)ccc2S(=O)(=O)N([C@@H](C)CO)C[C@@H]1C,102.9
CCN(Cc1nc(COC)no1)C(=O)c1cccnc1C,4.4
Cc1ccc(-c2nc3c(s2)CN(C(=O)Nc2cccc(C)c2)CC3)cc1,-31.1
CS(=O)(=O)N1Cc2ccccc2C2(CCN(C(=O)c3cnc[nH]3)CC2)C1,1.4
CCN1C(=O)CCc2cc(NC(=O)c3cccc(C(F)(F)F)c3)ccc21,5.8
COc1cc(OC)cc(-c2nc(N)c3c(C)c(-c4ccc(OC)c(OC)c4)sc3n2)c1,-65.2
CC(=O)Nc1ccc(Cl)c(C(=O)N(C)Cc2nc3ccccc3n2C)c1,5.1
COc1ccc(COc2cc3oc(=O)c4cc(C(C)O)ccc4c3cc2OC)cc1 (centres undefined),-6.1
CC(=O)Nc1ccc(Cl)c(C(=O)N(C)C(C)c2ccon2)c1 (centres undefined),-8.4
COc1ccc(C(=O)NCCc2sc(-c3ccc(C)cc3)nc2C)cc1OC,i
CCC(C(=O)Nc1cc(C(=O)OC)cc(C(=O)OC)c1)c1ccccc1 (centres undefined),-61.6
COCCN1C(=O)CCc2cc(NC(=O)c3ccc(Cl)s3)ccc21,-78.1*
O=C(OCc1ccccc1)c1ccccc1,4.9
Cc1oc(-c2ccc(NC(=O)c3ccccc3C(F)(F)F)cc2)nc1Cn1cccn1,-46.0
